XTT viability, phenotypic severity score and drug effect data for 21 molecules are collected here from the supplement of paper PMC6805474.

The subject of experiment [1] is Schistosoma mansoni schistosomula (LE). In words: XTT viability relative to DMSO control; higher = more viable (less active). The following applies: 72 h; 10 µM. The protocol:
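XTT/PMS was then added for a further 24 h (72 h total) and A450 was read. % viability = (sample - heat-killed control)/(DMSO control - heat-killed control) x 100, from duplicate wells in two independent experiments.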
Background: Tetrazolium dyes change colour on reduction, which living cells bring about.

The test system of experiment [2] is Schistosoma mansoni schistosomula (NMRI). In words: phenotypic severity score (0-4); higher = more antischistosomal effect, active = 2 or more. The following applies: 10 µM.
Experiment [3] has as its system Schistosoma mansoni schistosomula (Liberian). In words: drug effect (1 - score/DMSO control score) (fraction); higher = more antischistosomal effect, active = 0.5 or more; extreme values may be limits of the assay. The note with it: 10 µM. The essentials:
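A plate was valid only if its 0.1% DMSO wells averaged a score of at least 2. Those wells ran beside duplicate wells in which 50 Liberian-strain Schistosoma mansoni schistosomula each, transformed mechanically from cercariae and pre-incubated at least 12 h, met 10 µM compound in Medium 199 with 5% FCS at 37 °C, 5% CO2. Scoring was visual at 10× at 24, 48 and 72 h, from 3 (normal) to 0 (dead) in quarter-point steps. Drug effect was derived from the mean test-well score against the mean DMSO-well score, with negatives set to zero.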
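For phenotypic severity score (0-4) in this document: visual microscopic scoring of shape, motility and density changes versus 0.5% DMSO solvent controls, one point per descriptor, degeneracy or death scored 4, mean of duplicate wells.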

Take `O=C(OCc1ccccc1)N1CCC(c2cc(-c3ccncc3)c(-c3ccc(F)cc3)[nH]2)CC1`: in experiment [1], the XTT viability turned out to be 124%. For the same molecule, the phenotypic severity score in experiment [2] (24 h), in experiment [2] (48 h) and in experiment [2] (72 h) was 0 (inactive) each time. Moreover, the drug effect in experiment [3] (24 h) is 0.1 (inactive); in experiment [3] (48 h), 0.222 (inactive); in experiment [3] (72 h), 0.188 (inactive).
For the molecule `CS(=O)(=O)c1cccc(-c2cnc3[nH]cc(-c4ccc(CCC(=O)O)cc4)c3c2)c1`, the XTT viability in experiment [1] was 86.9%. Further, the phenotypic severity score in experiment [2] (24 h), in experiment [2] (48 h) and in experiment [2] (72 h) was 0 (inactive) each time. The figures for the drug effect in experiment [3] (24 h), in experiment [3] (48 h) and in experiment [3] (72 h) were 0.227 (inactive), 0.6 (active) and 0.455 (inactive), respectively.
Consider `CC(C)(C)C(=O)N(CCCCCCN1C[C@H](O)[C@@H](O)[C@H](O)[C@H]1CO)C1CCCCCC1`, for which the XTT viability in experiment [1] was 122%. The phenotypic severity score in experiment [2] (24 h) is 0 (inactive); in experiment [2] (48 h), 2 (active); in experiment [2] (72 h) it was 4 (active). Also, the drug effect in experiment [3] (24 h) was 0.25 (inactive); in experiment [3] (48 h) it was 0.556 (active); in experiment [3] (72 h) it was 1 (active).
`O=C(NC1CCN(c2ccnc3ccccc23)C1)c1cccc(C(F)(F)F)c1` (configuration not stated): the XTT viability in experiment [1] was 103%. Moreover, the phenotypic severity score in experiment [2] (24 h), in experiment [2] (48 h) and in experiment [2] (72 h) was 0 (inactive) each time. Besides, the drug effect in experiment [3] (24 h) was 0.135 (inactive); in experiment [3] (48 h) it was 0.556 (active); in experiment [3] (72 h), 0.938 (active).
As for `CC(=O)Nc1ccc(-c2noc(CC3CCCN(Cc4cccc(F)c4C)C3)n2)cc1` (configuration not stated), the XTT viability in experiment [1] is 117%. Moreover, the phenotypic severity score in experiment [2] (24 h), in experiment [2] (48 h) and in experiment [2] (72 h) was 0 (inactive) in each case. The drug effect in experiment [3] (24 h) was 0.1 (inactive); in experiment [3] (48 h), 0.0556 (inactive); in experiment [3] (72 h), 0.188 (inactive).
For `CC(C)(C)c1cc(C(=O)N2CCN(c3nccnc3C#N)CC2)n(Cc2ccccc2)n1`, the XTT viability in experiment [1] came to 120%. Further, the phenotypic severity score in experiment [2] (24 h) was 0 (inactive); in experiment [2] (48 h), 0 (inactive); in experiment [2] (72 h), 1 (inactive). Moreover, the drug effect is < 0 (inactive) in experiment [3] (24 h), 0.027 (inactive) in experiment [3] (48 h) and 0.0303 (inactive) in experiment [3] (72 h).
Turning to `COc1ccc(OC(C)C(=O)Nc2ccc(Cl)cc2C)cc1` (configuration not stated), in experiment [1], the XTT viability worked out at 97.2%. The phenotypic severity score in experiment [2] (24 h), in experiment [2] (48 h) and in experiment [2] (72 h) was 0 (inactive) each time. In addition, the drug effect in experiment [3] (24 h) is 0.182 (inactive); in experiment [3] (48 h) it was 0.35 (inactive); in experiment [3] (72 h) it was 0.345 (inactive).
Regarding `O=C(NC1CC1)c1ccc(N2CCOc3ccc(Cl)cc32)s1`, the XTT viability in experiment [1] was found to be 83.5%. Further, the phenotypic severity score in experiment [2] (24 h), in experiment [2] (48 h) and in experiment [2] (72 h) was 0 (inactive) throughout. Further, the drug effect in experiment [3] (24 h) is 0.35 (inactive); in experiment [3] (48 h), 0.459 (inactive); in experiment [3] (72 h), 0.5 (active).
For the molecule `CCc1nc2ccc(C(=O)NCc3ccc4c(c3)OCO4)cn2c1N(C)Cc1cccs1`, in experiment [1], the XTT viability stood at 140%. Further, the phenotypic severity score in experiment [2] (24 h), in experiment [2] (48 h) and in experiment [2] (72 h) was 0 (inactive) in each case. Moreover, the values for the drug effect in experiment [3] (24 h), in experiment [3] (48 h) and in experiment [3] (72 h) were < 0 (inactive), 0.1 (inactive) and 0.167 (inactive), respectively.
With `O=C1[C@@H](Oc2ccccc2)[C@@H](c2ccc(Cl)cc2)N1CCn1cnc2c(NCc3ccccc3)ncnc21`, in experiment [1], the XTT viability is 68.1%. The phenotypic severity score in experiment [2] (24 h) is 3 (active); in experiment [2] (48 h) it was 4 (active); in experiment [2] (72 h), 4 (active). Further, the results for the drug effect in experiment [3] (24 h), in experiment [3] (48 h) and in experiment [3] (72 h) were 0.136 (inactive), 0.1 (inactive) and 0.158 (inactive), respectively.
For the molecule `COCC(C)NC(=O)CSc1ncnc2sc(-c3ccccc3)cc12` (configuration not stated), the XTT viability in experiment [1] came out at 93.6%. In addition, the phenotypic severity score in experiment [2] (24 h), in experiment [2] (48 h) and in experiment [2] (72 h) was 0 (inactive) throughout. Besides, the figures for the drug effect in experiment [3] (24 h), in experiment [3] (48 h) and in experiment [3] (72 h) were 0.1 (inactive), 0.135 (inactive) and 0.111 (inactive), respectively.
Consider `Nc1ncc(-c2ccc(C(F)(F)F)nc2)cc1-c1ccc(C(F)(F)F)nc1`, for which, in experiment [1], the XTT viability stood at 79.3%. Besides, the phenotypic severity score in experiment [2] (24 h), in experiment [2] (48 h) and in experiment [2] (72 h) was 0 (inactive) each time. Moreover, the values for the drug effect in experiment [3] (24 h), in experiment [3] (48 h) and in experiment [3] (72 h) were 0.182 (inactive), 0.15 (inactive) and 0.127 (inactive), respectively.
On to `CC1CS(=O)(=O)CCN1/N=C/c1ccc([N+](=O)[O-])o1` (configuration not stated), for which, in experiment [1], the XTT viability came out at 224%. Moreover, the phenotypic severity score in experiment [2] (24 h), in experiment [2] (48 h) and in experiment [2] (72 h) was 0 (inactive) each time. The drug effect was 0.3 (inactive) in experiment [3] (24 h), 0.278 (inactive) in experiment [3] (48 h) and 0.625 (active) in experiment [3] (72 h).
On to `COc1ccc2nc(C)cc(OCC(=O)NCc3ccccc3)c2c1`, for which the XTT viability in experiment [1] turned out to be 74.7%. Moreover, the phenotypic severity score in experiment [2] (24 h), in experiment [2] (48 h) and in experiment [2] (72 h) was 0 (inactive) in each case. The drug effect in experiment [3] (24 h) is 0.0526 (inactive); in experiment [3] (48 h), 0.0556 (inactive); in experiment [3] (72 h), < 0 (inactive).
`N#Cc1ccc(-c2cnc(N)c(-c3ccc(C(N)=O)cc3)n2)cc1`: in experiment [1], the XTT viability worked out at 113%. For the same molecule, the values for the phenotypic severity score in experiment [2] (24 h), in experiment [2] (48 h) and in experiment [2] (72 h) were 2 (active), 2 (active) and 4 (active), respectively. Further, the drug effect in experiment [3] (24 h) is 0.027 (inactive); in experiment [3] (48 h), 0.333 (inactive); in experiment [3] (72 h) it was 0.5 (active).
On to `CCC(Sc1nc2ccccc2o1)C(=O)Nc1nnc(C)s1` (configuration not stated), for which the XTT viability in experiment [1] is 82.8%. Besides, the phenotypic severity score in experiment [2] (24 h), in experiment [2] (48 h) and in experiment [2] (72 h) was 0 (inactive) each time. In addition, the figures for the drug effect in experiment [3] (24 h), in experiment [3] (48 h) and in experiment [3] (72 h) were 0.1 (inactive), 0.111 (inactive) and 0.312 (inactive), respectively.
With `Cn1ncc2c(N3CCOCC3)nc(NCCc3c[nH]c4ccccc34)nc21`, the XTT viability in experiment [1] stood at 71.8%. The phenotypic severity score in experiment [2] (24 h), in experiment [2] (48 h) and in experiment [2] (72 h) was 4 (active) each time. The drug effect is 0.45 (inactive) in experiment [3] (24 h), 0.676 (active) in experiment [3] (48 h) and 0.944 (active) in experiment [3] (72 h).
Regarding `Cc1cc(C)nc(-n2nc(C)cc2Nc2ccccc2)n1`, the XTT viability in experiment [1] is 55.6%. In addition, the values for the phenotypic severity score in experiment [2] (24 h), in experiment [2] (48 h) and in experiment [2] (72 h) were 2 (active), 1 (inactive) and 4 (active), respectively. Also, the drug effect in experiment [3] (24 h) is 0.0526 (inactive); in experiment [3] (48 h), 0.278 (inactive); in experiment [3] (72 h), 0.25 (inactive).
Turning to `CC(C)(C(=O)Nc1ccc(F)cc1)n1cc(-c2ccccc2F)cn1`, in experiment [1], the XTT viability stood at 128%. In addition, the phenotypic severity score in experiment [2] (24 h), in experiment [2] (48 h) and in experiment [2] (72 h) was 0 (inactive) throughout. Moreover, the drug effect is 0.135 (inactive) in experiment [3] (24 h), 0.111 (inactive) in experiment [3] (48 h) and < 0 (inactive) in experiment [3] (72 h).
Turning to `CC1COC2(CCN(c3nc(=O)c4cc(C(F)(F)F)cc([N+](=O)[O-])c4s3)CC2)O1` (configuration not stated), the XTT viability in experiment [1] was determined as 80%. The phenotypic severity score in experiment [2] (24 h) is 1 (inactive); in experiment [2] (48 h) it was 0 (inactive); in experiment [2] (72 h) it was 0 (inactive). Moreover, the drug effect is 0.136 (inactive) in experiment [3] (24 h), 0.25 (inactive) in experiment [3] (48 h) and 0.291 (inactive) in experiment [3] (72 h).
As for `COc1cc(C(F)(F)F)nc2ccc(C)c(N)c12`, the XTT viability in experiment [1] amounted to 79.3%. The phenotypic severity score in experiment [2] (24 h), in experiment [2] (48 h) and in experiment [2] (72 h) was 0 (inactive) throughout. For the same molecule, the drug effect in experiment [3] (24 h) was 0.136 (inactive); in experiment [3] (48 h) it was 0.05 (inactive); in experiment [3] (72 h), 0.0526 (inactive).
